# According to paper PMC11062922 (Nature Chemical Biology, 2023):
# Read-outs that look alike come from different tables or passages of the source.
# Assays:
# [1] = tested on: SYK; conditions: read-out: apparent Kd, n = 1
# [2] = tested on: TNK2; conditions: read-out: apparent Kd, n = 1
# [3] = compound concentrations:100 nM and 1000 nM (sheet 'Lestaurtinib' of Supplementary Table 1),run:Lestaurtinib_02748_R1,Plate:MR024
# [4] = compound concentrations:100 nM and 1000 nM (sheet 'Lestaurtinib' of Supplementary Table 1),run:Lestaurtinib_02752_R1,Plate:MR025
# [5] = compound concentrations:100 nM and 1000 nM (sheet 'Lestaurtinib' of Supplementary Table 1),run:Lestaurtinib_02752_R2,Plate:MR025
# [6] = compound concentrations:100 nM and 1000 nM (sheet 'Lestaurtinib' of Supplementary Table 1),run:Lestaurtinib_02765_R2,Plate:MR026
# [7] = compound concentrations:100 nM and 1000 nM (sheet 'Lestaurtinib' of Supplementary Table 1),run:Lestaurtinib_02765_R3,Plate:MR026
# [8] = compound concentrations:100 nM and 1000 nM (sheet 'Lestaurtinib' of Supplementary Table 1),run:Lestaurtinib_02766_R1,Plate:MR027
# [9] = compound concentrations:100 nM and 1000 nM (sheet 'Lestaurtinib' of Supplementary Table 1),run:Lestaurtinib_02766_R3,Plate:MR027
# [10] = compound concentrations:100 nM and 1000 nM (sheet 'Lestaurtinib' of Supplementary Table 1),run:Lestaurtinib_02768_R1,Plate:MR028
# [11] = compound concentrations:100 nM and 1000 nM (sheet 'Lestaurtinib' of Supplementary Table 1),run:Lestaurtinib_02768_R2,Plate:MR028
# [12] = compound concentrations:100 nM and 1000 nM (sheet 'Lestaurtinib' of Supplementary Table 1),run:Lestaurtinib_02795_R1,Plate:MR022
# [13] = compound concentrations:100 nM and 1000 nM (sheet 'Lestaurtinib' of Supplementary Table 1),run:Lestaurtinib_02795_R3,Plate:MR022
# [14] = compound concentrations:100 nM and 1000 nM (sheet 'Lestaurtinib' of Supplementary Table 1),run:Lestaurtinib_02802_R1,Plate:MR029
# [15] = compound concentrations:100 nM and 1000 nM (sheet 'Lestaurtinib' of Supplementary Table 1),run:Lestaurtinib_02802_R3,Plate:MR029
# [16] = compound concentrations:100 nM and 1000 nM (sheet 'Lestaurtinib' of Supplementary Table 1),run:Lestaurtinib_02896_R1,Plate:MR030
# [17] = compound concentrations:100 nM and 1000 nM (sheet 'Lestaurtinib' of Supplementary Table 1),run:Lestaurtinib_02896_R3,Plate:MR030
# [18] = compound concentrations:100 nM and 1000 nM (sheet 'Lestaurtinib' of Supplementary Table 1),run:Lestaurtinib_03172_R3,Plate:MR031
# [19] = compound concentrations:100 nM and 1000 nM (sheet 'Lestaurtinib' of Supplementary Table 1),run:Lestaurtinib_03252_R1,Plate:MR032
# [20] = compound concentrations:100 nM and 1000 nM (sheet 'Lestaurtinib' of Supplementary Table 1),run:Lestaurtinib_03260_R3,Plate:MR033
substance,measurement,setting,value
Lestaurtinib,potency estimated from few doses,[1]; [3],393 nM
same,potency estimated from few doses,"[1]; compound concentrations:100 nM and 1000 nM (sheet 'Lestaurtinib' of Supplementary Table 1),run:Lestaurtinib_02748_R2,Plate:MR024",196 nM
same,potency estimated from few doses,[1]; [4],510 nM
same,potency estimated from few doses,[1]; [5],136 nM
same,potency estimated from few doses,[1]; [6],169 nM
same,potency estimated from few doses,[1]; [7],182 nM
same,potency estimated from few doses,[1]; [8],211 nM
same,potency estimated from few doses,[1]; [9],441 nM
same,potency estimated from few doses,[1]; [10],484 nM
same,potency estimated from few doses,[1]; [11],424 nM
same,potency estimated from few doses,[1]; [12],460 nM
same,potency estimated from few doses,"[1]; compound concentrations:100 nM and 1000 nM (sheet 'Lestaurtinib' of Supplementary Table 1),run:Lestaurtinib_02795_R2,Plate:MR022",141 nM
same,potency estimated from few doses,[1]; [13],259 nM
same,potency estimated from few doses,[1]; [14],239 nM
same,potency estimated from few doses,[1]; [15],451 nM
same,potency estimated from few doses,[1]; [16],253 nM
same,potency estimated from few doses,[1]; [17],217 nM
same,potency estimated from few doses,"[1]; compound concentrations:100 nM and 1000 nM (sheet 'Lestaurtinib' of Supplementary Table 1),run:Lestaurtinib_03172_R2,Plate:MR031",595 nM
same,potency estimated from few doses,[1]; [18],400 nM
same,potency estimated from few doses,[1]; [19],149 nM
same,potency estimated from few doses,"[1]; compound concentrations:100 nM and 1000 nM (sheet 'Lestaurtinib' of Supplementary Table 1),run:Lestaurtinib_03252_R2,Plate:MR032",222 nM
same,potency estimated from few doses,"[1]; compound concentrations:100 nM and 1000 nM (sheet 'Lestaurtinib' of Supplementary Table 1),run:Lestaurtinib_03260_R2,Plate:MR033",224 nM
same,potency estimated from few doses,[1]; [20],130 nM
same,potency estimated from few doses,"[2]; compound concentrations:100 nM and 1000 nM (sheet 'Lestaurtinib' of Supplementary Table 1),run:Lestaurtinib_02339_R3,Plate:MR001",44 nM
same,potency estimated from few doses,"[2]; compound concentrations:100 nM and 1000 nM (sheet 'Lestaurtinib' of Supplementary Table 1),run:Lestaurtinib_02364_R1,Plate:MR002",69.8 nM
same,potency estimated from few doses,"[2]; compound concentrations:100 nM and 1000 nM (sheet 'Lestaurtinib' of Supplementary Table 1),run:Lestaurtinib_02364_R2,Plate:MR002",56.4 nM
same,potency estimated from few doses,"[2]; compound concentrations:100 nM and 1000 nM (sheet 'Lestaurtinib' of Supplementary Table 1),run:Lestaurtinib_02364_R3,Plate:MR002",61.3 nM
same,potency estimated from few doses,"[2]; compound concentrations:100 nM and 1000 nM (sheet 'Lestaurtinib' of Supplementary Table 1),run:Lestaurtinib_02367_R1,Plate:MR003",66.6 nM
same,potency estimated from few doses,"[2]; compound concentrations:100 nM and 1000 nM (sheet 'Lestaurtinib' of Supplementary Table 1),run:Lestaurtinib_02367_R2,Plate:MR003",52.8 nM
same,potency estimated from few doses,"[2]; compound concentrations:100 nM and 1000 nM (sheet 'Lestaurtinib' of Supplementary Table 1),run:Lestaurtinib_02381_R1,Plate:MR004",50 nM
same,potency estimated from few doses,"[2]; compound concentrations:100 nM and 1000 nM (sheet 'Lestaurtinib' of Supplementary Table 1),run:Lestaurtinib_02381_R2,Plate:MR004",65.5 nM
same,potency estimated from few doses,"[2]; compound concentrations:100 nM and 1000 nM (sheet 'Lestaurtinib' of Supplementary Table 1),run:Lestaurtinib_02407_R3,Plate:MR005",54.4 nM
same,potency estimated from few doses,"[2]; compound concentrations:100 nM and 1000 nM (sheet 'Lestaurtinib' of Supplementary Table 1),run:Lestaurtinib_02422_R1,Plate:MR006",44.1 nM
same,potency estimated from few doses,"[2]; compound concentrations:100 nM and 1000 nM (sheet 'Lestaurtinib' of Supplementary Table 1),run:Lestaurtinib_02422_R3,Plate:MR006",48 nM
same,potency estimated from few doses,"[2]; compound concentrations:100 nM and 1000 nM (sheet 'Lestaurtinib' of Supplementary Table 1),run:Lestaurtinib_02437_R3,Plate:MR007",14.1 nM
same,potency estimated from few doses,"[2]; compound concentrations:100 nM and 1000 nM (sheet 'Lestaurtinib' of Supplementary Table 1),run:Lestaurtinib_02438_R2,Plate:MR008",43.2 nM
same,potency estimated from few doses,"[2]; compound concentrations:100 nM and 1000 nM (sheet 'Lestaurtinib' of Supplementary Table 1),run:Lestaurtinib_02443_R2,Plate:MR009",44.4 nM
same,potency estimated from few doses,"[2]; compound concentrations:100 nM and 1000 nM (sheet 'Lestaurtinib' of Supplementary Table 1),run:Lestaurtinib_02443_R3,Plate:MR009",62 nM
same,potency estimated from few doses,"[2]; compound concentrations:100 nM and 1000 nM (sheet 'Lestaurtinib' of Supplementary Table 1),run:Lestaurtinib_02473_R1,Plate:MR010",52.5 nM
same,potency estimated from few doses,"[2]; compound concentrations:100 nM and 1000 nM (sheet 'Lestaurtinib' of Supplementary Table 1),run:Lestaurtinib_02473_R3,Plate:MR010",23.2 nM
same,potency estimated from few doses,"[2]; compound concentrations:100 nM and 1000 nM (sheet 'Lestaurtinib' of Supplementary Table 1),run:Lestaurtinib_02482_R1,Plate:MR011",54.7 nM
same,potency estimated from few doses,"[2]; compound concentrations:100 nM and 1000 nM (sheet 'Lestaurtinib' of Supplementary Table 1),run:Lestaurtinib_02482_R2,Plate:MR011",59.1 nM
same,potency estimated from few doses,"[2]; compound concentrations:100 nM and 1000 nM (sheet 'Lestaurtinib' of Supplementary Table 1),run:Lestaurtinib_02482_R3,Plate:MR011",60.1 nM
same,potency estimated from few doses,"[2]; compound concentrations:100 nM and 1000 nM (sheet 'Lestaurtinib' of Supplementary Table 1),run:Lestaurtinib_02487_R1,Plate:MR012",51.2 nM
same,potency estimated from few doses,"[2]; compound concentrations:100 nM and 1000 nM (sheet 'Lestaurtinib' of Supplementary Table 1),run:Lestaurtinib_02487_R3,Plate:MR012",44.6 nM
same,potency estimated from few doses,"[2]; compound concentrations:100 nM and 1000 nM (sheet 'Lestaurtinib' of Supplementary Table 1),run:Lestaurtinib_02496_R2,Plate:MR013",48.4 nM
same,potency estimated from few doses,"[2]; compound concentrations:100 nM and 1000 nM (sheet 'Lestaurtinib' of Supplementary Table 1),run:Lestaurtinib_02496_R3,Plate:MR013",38.5 nM
same,potency estimated from few doses,"[2]; compound concentrations:100 nM and 1000 nM (sheet 'Lestaurtinib' of Supplementary Table 1),run:Lestaurtinib_02566_R1,Plate:MR014",51.6 nM
same,potency estimated from few doses,"[2]; compound concentrations:100 nM and 1000 nM (sheet 'Lestaurtinib' of Supplementary Table 1),run:Lestaurtinib_02566_R2,Plate:MR014",58.8 nM
same,potency estimated from few doses,"[2]; compound concentrations:100 nM and 1000 nM (sheet 'Lestaurtinib' of Supplementary Table 1),run:Lestaurtinib_02572_R1,Plate:MR015",37.5 nM
same,potency estimated from few doses,"[2]; compound concentrations:100 nM and 1000 nM (sheet 'Lestaurtinib' of Supplementary Table 1),run:Lestaurtinib_02572_R2,Plate:MR015",46.2 nM
same,potency estimated from few doses,"[2]; compound concentrations:100 nM and 1000 nM (sheet 'Lestaurtinib' of Supplementary Table 1),run:Lestaurtinib_02572_R3,Plate:MR015",49.3 nM
same,potency estimated from few doses,"[2]; compound concentrations:100 nM and 1000 nM (sheet 'Lestaurtinib' of Supplementary Table 1),run:Lestaurtinib_02577_R1,Plate:MR016",55.6 nM
same,potency estimated from few doses,"[2]; compound concentrations:100 nM and 1000 nM (sheet 'Lestaurtinib' of Supplementary Table 1),run:Lestaurtinib_02577_R2,Plate:MR016",56.4 nM
same,potency estimated from few doses,"[2]; compound concentrations:100 nM and 1000 nM (sheet 'Lestaurtinib' of Supplementary Table 1),run:Lestaurtinib_02577_R3,Plate:MR016",62.6 nM
same,potency estimated from few doses,"[2]; compound concentrations:100 nM and 1000 nM (sheet 'Lestaurtinib' of Supplementary Table 1),run:Lestaurtinib_02584_R1,Plate:MR017",56.4 nM
same,potency estimated from few doses,"[2]; compound concentrations:100 nM and 1000 nM (sheet 'Lestaurtinib' of Supplementary Table 1),run:Lestaurtinib_02584_R2,Plate:MR017",64.8 nM
same,potency estimated from few doses,"[2]; compound concentrations:100 nM and 1000 nM (sheet 'Lestaurtinib' of Supplementary Table 1),run:Lestaurtinib_02601_R1,Plate:MR018",77.3 nM
same,potency estimated from few doses,"[2]; compound concentrations:100 nM and 1000 nM (sheet 'Lestaurtinib' of Supplementary Table 1),run:Lestaurtinib_02606_R1,Plate:MR019",55.6 nM
same,potency estimated from few doses,"[2]; compound concentrations:100 nM and 1000 nM (sheet 'Lestaurtinib' of Supplementary Table 1),run:Lestaurtinib_02606_R3,Plate:MR019",54.4 nM
same,potency estimated from few doses,"[2]; compound concentrations:100 nM and 1000 nM (sheet 'Lestaurtinib' of Supplementary Table 1),run:Lestaurtinib_02624_R2,Plate:MR020",52.3 nM
same,potency estimated from few doses,"[2]; compound concentrations:100 nM and 1000 nM (sheet 'Lestaurtinib' of Supplementary Table 1),run:Lestaurtinib_02724_R2,Plate:MR021",56.1 nM
same,potency estimated from few doses,"[2]; compound concentrations:100 nM and 1000 nM (sheet 'Lestaurtinib' of Supplementary Table 1),run:Lestaurtinib_02741_R2,Plate:MR023",224 nM
same,potency estimated from few doses,[2]; [3],38.5 nM
same,potency estimated from few doses,"[2]; compound concentrations:100 nM and 1000 nM (sheet 'Lestaurtinib' of Supplementary Table 1),run:Lestaurtinib_02748_R3,Plate:MR024",52.3 nM
same,potency estimated from few doses,[2]; [4],57.7 nM
same,potency estimated from few doses,[2]; [5],46.1 nM
same,potency estimated from few doses,[2]; [6],115 nM
same,potency estimated from few doses,[2]; [7],75.6 nM
same,potency estimated from few doses,[2]; [8],51.8 nM
same,potency estimated from few doses,"[2]; compound concentrations:100 nM and 1000 nM (sheet 'Lestaurtinib' of Supplementary Table 1),run:Lestaurtinib_02766_R2,Plate:MR027",15.7 nM
same,potency estimated from few doses,[2]; [9],41.6 nM
same,potency estimated from few doses,[2]; [10],60 nM
same,potency estimated from few doses,[2]; [11],56.1 nM
same,potency estimated from few doses,[2]; [12],49.4 nM
same,potency estimated from few doses,[2]; [13],160 nM
same,potency estimated from few doses,[2]; [14],71.2 nM
same,potency estimated from few doses,[2]; [15],9.76 nM
same,potency estimated from few doses,[2]; [16],61.8 nM
same,potency estimated from few doses,[2]; [17],53.9 nM
same,potency estimated from few doses,"[2]; compound concentrations:100 nM and 1000 nM (sheet 'Lestaurtinib' of Supplementary Table 1),run:Lestaurtinib_03172_R1,Plate:MR031",45.6 nM
same,potency estimated from few doses,[2]; [18],48.7 nM
same,potency estimated from few doses,[2]; [19],75.4 nM
same,potency estimated from few doses,"[2]; compound concentrations:100 nM and 1000 nM (sheet 'Lestaurtinib' of Supplementary Table 1),run:Lestaurtinib_03260_R1,Plate:MR033",115 nM
same,potency estimated from few doses,[2]; [20],59.2 nM
